Results reported in ChEMBL document CHEMBL1961873, “Compounds: GSK PKIS; Assays: Nanosyn kinase panel” (2012).
Where “and” joins values, the source holds several entries; their conditions need not be identical. Equal entries are not always repeated.

Columns and labels:
[1] = target: Leukocyte tyrosine kinase receptor (Homo sapiens) (UniProt P29376); details: at 1 µM;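 also: each value is the mean inhibition of LTK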
[2] = target: Tyrosine-protein kinase Lyn (Homo sapiens) (UniProt P07948); details: at 0.1 µM
[3] = target: Tyrosine-protein kinase Lyn (Homo sapiens) (UniProt P07948); details: at 1 µM
[4] = target: Tyrosine-protein kinase Lyn (Homo sapiens) (UniProt P07948); details: at 0.1 µM; remark: listed apart in the source
[5] = target: Tyrosine-protein kinase Lyn (Homo sapiens) (UniProt P07948); details: at 1 µM; remark: listed apart in the source
[6] = target: T1, Tyrosine-protein kinase Mer (Homo sapiens) (UniProt Q12866); details: at 0.1 µM
T1 sequence (whole entry): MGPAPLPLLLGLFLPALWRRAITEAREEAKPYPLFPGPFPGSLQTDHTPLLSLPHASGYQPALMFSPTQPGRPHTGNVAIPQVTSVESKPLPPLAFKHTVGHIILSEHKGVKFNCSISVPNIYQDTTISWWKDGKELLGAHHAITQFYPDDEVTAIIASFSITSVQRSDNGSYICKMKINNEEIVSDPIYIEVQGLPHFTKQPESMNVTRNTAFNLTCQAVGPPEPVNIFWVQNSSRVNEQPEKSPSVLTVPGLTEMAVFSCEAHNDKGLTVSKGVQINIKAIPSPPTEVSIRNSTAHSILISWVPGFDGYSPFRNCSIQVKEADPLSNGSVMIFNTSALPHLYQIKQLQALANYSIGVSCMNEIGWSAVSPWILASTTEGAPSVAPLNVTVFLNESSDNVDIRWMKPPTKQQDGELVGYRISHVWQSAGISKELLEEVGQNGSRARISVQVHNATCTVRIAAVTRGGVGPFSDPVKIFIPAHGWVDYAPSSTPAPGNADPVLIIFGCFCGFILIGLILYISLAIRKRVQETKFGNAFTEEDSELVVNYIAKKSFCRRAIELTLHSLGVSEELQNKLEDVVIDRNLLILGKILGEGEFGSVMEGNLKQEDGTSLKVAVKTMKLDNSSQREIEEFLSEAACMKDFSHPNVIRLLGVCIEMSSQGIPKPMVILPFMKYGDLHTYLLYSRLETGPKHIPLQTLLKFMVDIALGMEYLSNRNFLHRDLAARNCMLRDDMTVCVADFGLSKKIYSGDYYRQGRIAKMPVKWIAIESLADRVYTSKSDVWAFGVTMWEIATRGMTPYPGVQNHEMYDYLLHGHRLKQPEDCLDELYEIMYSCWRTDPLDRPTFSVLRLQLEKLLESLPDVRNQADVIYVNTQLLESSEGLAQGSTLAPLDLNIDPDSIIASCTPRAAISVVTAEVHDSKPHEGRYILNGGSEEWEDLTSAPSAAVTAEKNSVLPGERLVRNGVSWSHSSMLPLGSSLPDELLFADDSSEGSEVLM

[7] = target: T1, Tyrosine-protein kinase Mer (Homo sapiens); details: at 1 µM
[8] = target: Hepatocyte growth factor receptor (Homo sapiens) (UniProt P08581); details: at 0.1 µM
[9] = target: Hepatocyte growth factor receptor (Homo sapiens) (UniProt P08581); details: at 1 µM
[10] = target: T2, Muscle, skeletal receptor tyrosine-protein kinase (Homo sapiens) (UniProt O15146); details: at 0.1 µM;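 also: values are mean inhibition of MuSK from the GSK PKIS kinase screening panel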
T2 sequence (whole entry): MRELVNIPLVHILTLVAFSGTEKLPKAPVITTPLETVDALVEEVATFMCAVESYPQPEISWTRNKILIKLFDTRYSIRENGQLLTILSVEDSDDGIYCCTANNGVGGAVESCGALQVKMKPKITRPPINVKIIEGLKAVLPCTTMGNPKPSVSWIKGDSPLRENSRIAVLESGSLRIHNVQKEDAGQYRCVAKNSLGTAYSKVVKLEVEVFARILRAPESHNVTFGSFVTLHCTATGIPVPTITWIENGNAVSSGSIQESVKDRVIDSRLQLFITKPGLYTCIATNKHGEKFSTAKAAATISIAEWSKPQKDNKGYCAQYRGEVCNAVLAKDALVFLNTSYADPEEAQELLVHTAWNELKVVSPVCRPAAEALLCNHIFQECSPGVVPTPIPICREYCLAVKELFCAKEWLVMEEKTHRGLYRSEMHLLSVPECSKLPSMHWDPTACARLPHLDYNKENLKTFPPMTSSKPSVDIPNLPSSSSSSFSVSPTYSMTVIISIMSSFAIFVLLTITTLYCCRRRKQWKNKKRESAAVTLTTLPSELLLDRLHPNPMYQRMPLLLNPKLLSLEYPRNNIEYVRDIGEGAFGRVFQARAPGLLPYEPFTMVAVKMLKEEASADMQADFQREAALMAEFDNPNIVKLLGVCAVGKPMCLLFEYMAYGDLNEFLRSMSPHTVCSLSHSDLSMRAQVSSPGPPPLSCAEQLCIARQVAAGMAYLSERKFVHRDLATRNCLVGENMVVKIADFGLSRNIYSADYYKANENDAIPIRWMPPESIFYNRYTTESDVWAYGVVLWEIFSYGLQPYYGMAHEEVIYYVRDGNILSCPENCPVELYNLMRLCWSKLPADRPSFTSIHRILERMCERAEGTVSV

Hepatocyte growth factor receptor (Homo sapiens), sequence (P08581 whole entry): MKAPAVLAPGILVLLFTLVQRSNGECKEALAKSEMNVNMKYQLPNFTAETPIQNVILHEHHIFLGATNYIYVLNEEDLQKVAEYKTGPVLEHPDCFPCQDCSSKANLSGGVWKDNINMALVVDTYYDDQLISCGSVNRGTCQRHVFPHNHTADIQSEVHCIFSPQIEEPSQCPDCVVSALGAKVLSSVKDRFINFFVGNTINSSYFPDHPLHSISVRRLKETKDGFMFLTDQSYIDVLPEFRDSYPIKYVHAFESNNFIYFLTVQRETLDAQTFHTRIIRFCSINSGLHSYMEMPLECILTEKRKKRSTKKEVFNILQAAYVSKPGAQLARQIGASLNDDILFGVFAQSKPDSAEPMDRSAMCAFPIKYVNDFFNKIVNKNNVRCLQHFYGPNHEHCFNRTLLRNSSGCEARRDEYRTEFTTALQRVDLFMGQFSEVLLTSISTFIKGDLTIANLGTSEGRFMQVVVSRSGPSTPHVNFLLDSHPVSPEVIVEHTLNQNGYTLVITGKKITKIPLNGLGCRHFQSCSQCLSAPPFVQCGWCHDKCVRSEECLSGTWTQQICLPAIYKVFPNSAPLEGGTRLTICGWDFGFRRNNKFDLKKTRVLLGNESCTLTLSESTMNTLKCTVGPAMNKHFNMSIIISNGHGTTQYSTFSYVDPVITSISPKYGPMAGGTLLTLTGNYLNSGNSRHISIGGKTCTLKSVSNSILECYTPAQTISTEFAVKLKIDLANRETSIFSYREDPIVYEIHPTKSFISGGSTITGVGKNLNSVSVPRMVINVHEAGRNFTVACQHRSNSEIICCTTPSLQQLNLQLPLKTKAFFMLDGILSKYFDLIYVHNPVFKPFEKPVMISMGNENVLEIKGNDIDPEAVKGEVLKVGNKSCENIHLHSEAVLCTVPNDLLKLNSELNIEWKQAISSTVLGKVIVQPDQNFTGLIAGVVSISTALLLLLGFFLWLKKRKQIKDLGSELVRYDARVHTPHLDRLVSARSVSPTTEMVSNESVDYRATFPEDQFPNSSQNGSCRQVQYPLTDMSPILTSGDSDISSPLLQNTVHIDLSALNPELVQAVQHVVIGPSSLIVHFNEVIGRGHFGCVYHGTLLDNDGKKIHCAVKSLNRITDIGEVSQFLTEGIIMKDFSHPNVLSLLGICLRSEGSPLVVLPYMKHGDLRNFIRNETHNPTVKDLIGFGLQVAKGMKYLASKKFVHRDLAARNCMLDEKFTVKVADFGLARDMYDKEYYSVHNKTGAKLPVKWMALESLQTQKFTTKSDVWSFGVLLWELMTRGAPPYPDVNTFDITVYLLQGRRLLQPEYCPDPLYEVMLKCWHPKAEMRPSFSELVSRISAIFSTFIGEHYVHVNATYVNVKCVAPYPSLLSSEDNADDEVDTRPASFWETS
Leukocyte tyrosine kinase receptor (Homo sapiens), sequence (P29376 whole entry): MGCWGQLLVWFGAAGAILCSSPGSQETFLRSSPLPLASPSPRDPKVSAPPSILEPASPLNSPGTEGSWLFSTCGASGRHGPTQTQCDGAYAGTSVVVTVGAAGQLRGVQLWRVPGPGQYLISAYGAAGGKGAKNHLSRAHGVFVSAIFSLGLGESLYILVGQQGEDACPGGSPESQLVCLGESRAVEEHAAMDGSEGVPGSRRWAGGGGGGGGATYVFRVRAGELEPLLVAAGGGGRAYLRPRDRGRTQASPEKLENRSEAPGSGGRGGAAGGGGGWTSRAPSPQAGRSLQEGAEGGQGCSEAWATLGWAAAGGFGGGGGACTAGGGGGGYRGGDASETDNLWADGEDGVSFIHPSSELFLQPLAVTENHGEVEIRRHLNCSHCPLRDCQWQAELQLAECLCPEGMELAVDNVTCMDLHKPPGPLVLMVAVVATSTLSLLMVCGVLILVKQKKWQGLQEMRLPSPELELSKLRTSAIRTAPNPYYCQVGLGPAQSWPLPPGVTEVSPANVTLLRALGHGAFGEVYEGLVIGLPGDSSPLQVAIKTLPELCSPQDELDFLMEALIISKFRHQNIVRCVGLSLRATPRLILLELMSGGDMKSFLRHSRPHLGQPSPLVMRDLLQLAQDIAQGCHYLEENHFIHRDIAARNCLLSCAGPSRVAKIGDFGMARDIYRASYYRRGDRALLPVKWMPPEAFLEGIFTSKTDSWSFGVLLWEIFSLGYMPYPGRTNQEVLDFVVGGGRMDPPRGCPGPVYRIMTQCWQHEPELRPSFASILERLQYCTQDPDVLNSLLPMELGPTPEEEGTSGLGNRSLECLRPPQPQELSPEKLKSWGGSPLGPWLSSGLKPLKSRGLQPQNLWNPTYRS
Tyrosine-protein kinase Lyn (Homo sapiens), sequence (P07948 2-512 limits assumed): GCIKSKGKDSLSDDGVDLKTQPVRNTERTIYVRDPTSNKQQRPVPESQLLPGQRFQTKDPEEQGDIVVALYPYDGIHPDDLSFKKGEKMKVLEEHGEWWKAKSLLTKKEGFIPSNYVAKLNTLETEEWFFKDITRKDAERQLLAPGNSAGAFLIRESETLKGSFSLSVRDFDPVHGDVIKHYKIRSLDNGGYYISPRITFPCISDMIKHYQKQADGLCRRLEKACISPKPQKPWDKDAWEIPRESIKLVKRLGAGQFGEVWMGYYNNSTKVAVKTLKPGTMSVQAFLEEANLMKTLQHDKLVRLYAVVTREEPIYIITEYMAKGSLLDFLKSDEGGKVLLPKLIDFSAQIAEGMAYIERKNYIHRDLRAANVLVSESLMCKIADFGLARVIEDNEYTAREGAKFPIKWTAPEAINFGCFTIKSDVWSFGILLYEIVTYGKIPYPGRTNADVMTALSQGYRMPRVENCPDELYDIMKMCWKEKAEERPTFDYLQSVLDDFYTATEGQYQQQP

`N#Cc1ccc2c(-c3ccnc(NC4CC4)n3)c(-c3ccc(F)cc3)nn2c1` was tested, and the inhibition [1] was -0.2%, the inhibition [2] was -0.29% and the inhibition [3] was 1.87%. The inhibition [4] was -0.74%, the inhibition [5] was 1.81% and the inhibition [6] was 0.43%. It also gave an inhibition [7] of 2.56%, an inhibition [8] of 3.34% and an inhibition [9] of 3.65%. For the same compound, the inhibition [10] was 0.58%.

`Cc1ccc(-c2cc3c(NC(=O)C4CC4)ncnc3o2)cc1` gave an inhibition [1] of 3.83%, an inhibition [2] of 5.46% and an inhibition [3] of 6.63%. The inhibition [4] was 2.61%, the inhibition [5] was 5.69% and the inhibition [6] was 2.35%. The inhibition [7] was 6.56%, the inhibition [8] was 4.71% and the inhibition [9] was 4.06%. For the same compound, the inhibition [10] was 2.65%.

`Fc1cccc(COc2ccc(Nc3ncncc3C#Cc3ccccc3)cc2Cl)c1` was tested, and the inhibition [1] was 4.63%, the inhibition [2] was 6.26% and the inhibition [3] was 7.71%. For the same compound, the inhibition [4] was 2.8%, the inhibition [5] was 7.49% and the inhibition [6] was 0.06%. The inhibition [7] was 2.67%, the inhibition [8] was 8.24% and the inhibition [9] was 5.53%. It also gave an inhibition [10] of 3.76%.

`Cc1c2ccc(N(C)c3ccnc(Nc4cccc(S(N)(=O)=O)c4)n3)cc2nn1C` showed an inhibition [1] of 24.1%, an inhibition [2] of 41.3% and an inhibition [3] of 83.6%. It also gave an inhibition [4] of 36.3%, an inhibition [5] of 80.7% and an inhibition [6] of 17.7%. For the same compound, the inhibition [7] was 61.9%, the inhibition [8] was 10.6% and the inhibition [9] was 28.1%. For the same compound, the inhibition [10] was 2.38%.

`CN(c1ccc(NC(=O)NCCN2CCOCC2)cc1)c1ccnc(Nc2ccc(CS(C)(=O)=O)cc2)n1` gave an inhibition [1] of 5.29%, an inhibition [2] of 4.34% and an inhibition [3] of 14.9%. For the same compound, the inhibition [4] was 2.19%, the inhibition [5] was 13.6% and the inhibition [6] was 1.6%. The inhibition [7] was 6.28%, the inhibition [8] was 3.89% and the inhibition [9] was 41.4%. The inhibition [10] was 3.78%.

`CS(=O)(=O)Nc1ccc(-c2cc(-c3ccccc3)cc(C(N)=O)c2N)cc1` gave an inhibition [1] of 2.83%, an inhibition [2] of 0.46% and an inhibition [3] of 3.24%. The inhibition [4] was -1.81%, the inhibition [5] was 0.8% and the inhibition [6] was 0.78%. The inhibition [7] was -0.18%, the inhibition [8] was -1.07% and the inhibition [9] was 2.34%. For the same compound, the inhibition [10] was 1.31%.

`CC1=C(C(=O)Nc2ccc3[nH]nc(C)c3c2)C(c2ccc(C(F)(F)F)cc2)CC(=O)N1` (stereo not given) was tested, and the inhibition [1] was 3.55%, the inhibition [2] was 4.49% and the inhibition [3] was 6.25%. The inhibition [4] was 1.98%, the inhibition [5] was 3.89% and the inhibition [6] was 2.17%. It also gave an inhibition [7] of 5.55%, an inhibition [8] of 1.4% and an inhibition [9] of 17.3%. For the same compound, the inhibition [10] was 5.25%.

With `CN1CCN(Cc2ccc(-c3cc4ncnc(Nc5ccc(OCc6cccc(F)c6)c(Cl)c5)c4s3)o2)CC1` the inhibition [1] was 6.82% and 9.25%, the inhibition [2] was 3.27% and 7.55% and the inhibition [3] was 9.39% and 15.3%. For the same compound, the inhibition [4] was 2.07% and 5.46%, the inhibition [5] was 6.51% and 12% and the inhibition [6] was 8.38% and 10.3%. The inhibition [7] was 48.5% and 49.4%, the inhibition [8] was 11.1% and 5.95% and the inhibition [9] was 24.3% and 34.3%. For the same compound, the inhibition [10] was 0.99% and 4.74%.

`CC1(C)CC(n2cnc(-c3ccc(F)cc3)c2-c2ccnc(N)n2)CC(C)(C)N1` was tested, and the inhibition [1] was 0.76%, the inhibition [2] was 0.33% and the inhibition [3] was 2.44%. For the same compound, the inhibition [4] was -0.62%, the inhibition [5] was 0.86% and the inhibition [6] was 0.86%. For the same compound, the inhibition [7] was 3.06%, the inhibition [8] was -5.05% and the inhibition [9] was 5.56%. It also gave an inhibition [10] of 0.69%.

`CCN1CCC(C(=O)Nc2n[nH]c3nnc(-c4cccc(F)c4F)cc23)CC1` gave an inhibition [1] of -0.29%, an inhibition [2] of 0.08% and an inhibition [3] of -1.05%. For the same compound, the inhibition [4] was 1.1%, the inhibition [5] was 0.66% and the inhibition [6] was 0.64%. The inhibition [7] was 2.84%, the inhibition [8] was 4.13% and the inhibition [9] was 2.58%. It also gave an inhibition [10] of 1.86%.

`c1ccc(-c2n[nH]cc2-c2ccnc(-c3ccc(OCCn4ccnc4)cc3)c2)nc1` showed an inhibition [1] of 2.53%, an inhibition [2] of 2.2% and an inhibition [3] of 16.3%. For the same compound, the inhibition [4] was 0.89%, the inhibition [5] was 12.3% and the inhibition [6] was 0.8%. The inhibition [7] was 2.68%, the inhibition [8] was 4.9% and the inhibition [9] was 0.98%. The inhibition [10] was 0.34%.

Compound `CN1CCC(n2cnc(-c3ccc(F)cc3)c2-c2ccnc(NCCO)n2)CC1` has an inhibition [1] of 5.36%, an inhibition [2] of 5.64% and an inhibition [3] of 7.19%. The inhibition [4] was 3.08%, the inhibition [5] was 5.79% and the inhibition [6] was 2.22%. For the same compound, the inhibition [7] was 7.18%, the inhibition [8] was 0.32% and the inhibition [9] was 10.6%. For the same compound, the inhibition [10] was 3.32%.

`NC(=O)c1ccc2c(-c3ccnc(NCCCO)n3)c(-c3ccc(F)cc3)nn2c1` was tested, and the inhibition [1] was 6.21%, the inhibition [2] was 6.82% and the inhibition [3] was 12.1%. It also gave an inhibition [4] of 4.82%, an inhibition [5] of 10.6% and an inhibition [6] of 5.01%. For the same compound, the inhibition [7] was 14.2%, the inhibition [8] was 7.18% and the inhibition [9] was 15.1%. For the same compound, the inhibition [10] was 3.34%.

Compound `COc1c(C(N)=O)cc(-c2ccc(Cl)cc2)cc1-c1ccc(S(N)(=O)=O)cc1` has an inhibition [1] of 6.74%, an inhibition [2] of 5.65% and an inhibition [3] of 6.7%. The inhibition [4] was 3.05%, the inhibition [5] was 3.95% and the inhibition [6] was 2.2%. For the same compound, the inhibition [7] was 6.71%, the inhibition [8] was 10.9% and the inhibition [9] was 5.98%. The inhibition [10] was 2.39%.

`CS(=O)(=O)CCNCc1ccc(-c2ccc3ncnc(Nc4ccc(OCc5ccccc5)cc4)c3c2)o1` was tested, and the inhibition [1] was 4.57%, the inhibition [2] was 4.79% and the inhibition [3] was 9.83%. The inhibition [4] was 4.55%, the inhibition [5] was 8.36% and the inhibition [6] was 7.16%. For the same compound, the inhibition [7] was 43.7%, the inhibition [8] was -0.6% and the inhibition [9] was 4.43%. The inhibition [10] was 2.69%.

`CCCNc1cccc(-n2ncc3c(N/N=C/c4ccncc4)ncnc32)c1` showed an inhibition [1] of 4.23%, an inhibition [2] of 18% and an inhibition [3] of 69.6%. The inhibition [4] was 15.4%, the inhibition [5] was 64.8% and the inhibition [6] was 6.21%. For the same compound, the inhibition [7] was 25.6%, the inhibition [8] was 12.6% and the inhibition [9] was 49%. It also gave an inhibition [10] of 8.51%.
